Bioassay records: PubChem BioAssay, National Center for Advancing Translational Sciences (NCATS)
Most compounds without a hit are left out; they make up all but 6.2% or so of the library.
Gal4-VP16 FLuc – counter-screen for ROR gamma inhibitors: Gal4-VP16 reporter | hit rate 3.5% among 310,000 | Drosophila S2 Gal4-VP16 UAS-luciferase, luminescence, 20 h | Potency, µM (highest dose often 53.6 µM), for the others: at the top dose activity, negative = inhibition, most hits filed as inhibitors;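 further: Gal4-VP16 expression switched on by copper sulfate through the metallothionein promoter; nearly all actives have a fitted effect of over 50% in size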
Luc counter – blocks Kinase-Glo luciferase, a counter-screen artifact | Q27757 | Potency, µM (titrated, usually from 38.3 µM), inactives show at the highest dose activity change, negative = inhibition, most hits filed as inhibitors | AID 1379 | hit rate 0.28% among 200,000 | Kinase-Glo luciferase, ATP luminescence, 8 min; further: nearly all actives have a fitted effect of over 60% in size
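Light output from Kinase-Glo luciferase with luciferin and 10 uM ATP in 50 mM imidazole pH 7.2, KCl, MgCl2, Tween 20, BSA; compound pin-delivered, 8-min ambient incubation, then luminescence read.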
RORgamma inh – inhibitors of mouse ROR gamma transcriptional activity. P51450. Drosophila S2 Gal4-RORgamma UAS-luciferase reporter, 20 h. Potency, µM (titrated, usually from 53.6 µM), for the others: at the top dose activity change, negative = inhibition, most hits filed as inhibitors. hit rate 5.4% among 310,000; further: nearly all actives have a fitted effect of over 60% in size
Target sequence (P51450 whole entry, looked up, the tested form may be a part): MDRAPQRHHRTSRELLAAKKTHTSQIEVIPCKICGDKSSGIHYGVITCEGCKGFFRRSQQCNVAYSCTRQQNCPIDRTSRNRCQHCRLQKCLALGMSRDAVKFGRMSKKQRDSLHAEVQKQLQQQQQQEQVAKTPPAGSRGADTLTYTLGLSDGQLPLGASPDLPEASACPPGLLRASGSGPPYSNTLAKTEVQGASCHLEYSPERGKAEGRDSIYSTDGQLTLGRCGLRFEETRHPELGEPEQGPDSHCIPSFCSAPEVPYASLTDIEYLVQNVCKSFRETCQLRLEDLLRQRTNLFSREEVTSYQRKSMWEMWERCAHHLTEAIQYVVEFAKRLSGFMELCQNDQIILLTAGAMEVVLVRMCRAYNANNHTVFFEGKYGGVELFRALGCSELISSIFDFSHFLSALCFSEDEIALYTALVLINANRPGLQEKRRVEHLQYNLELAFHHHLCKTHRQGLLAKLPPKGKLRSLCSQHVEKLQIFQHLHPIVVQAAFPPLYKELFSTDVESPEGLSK
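Stable Schneider cell line, Gal4 DNA-binding domain fused to ROR gamma, UAS-luciferase. Cmpd 1 hr RT → CuSO4 700 uM final → 20 hr RT → luciferase reagent 10 min → luminescence.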
The depositor's hits bear a star; ? = inconclusive; nt = not tested or not shown; [ ] = dose if it differs, or a comment. The call rests on the fitted dose curve; in most records, active means well fitted curve in the direction sought with a large enough effect; inconclusive means small, poorly fitted or top-dose-only effect, or another doubt; inactive means no such curve, though single readings can be large; an effect the other way counts as inactive or inconclusive. On the % scale 0 is the no-effect control and ±100 the full control effect; potency means the concentration at half of the fitted maximal effect.

SMILES	Gal4-VP16 FLuc	Luc counter	RORgamma inh
COc1ccc(/C=N/Nc2ncccc2[N+](=O)[O-])c(OC)c1	?	11µM*	?
O=C(NNC(=S)NCc1ccccc1)c1ccc(Br)cc1	-2%	nt	7.9µM*
COc1ccccc1/C=C1\SC(=S)N(CCC(=O)NCCCn2ccnc2)C1=O	-10%	nt	16µM*
COc1ccc(/C(C)=N/OC/C(O)=C(\C#N)c2nc3ccccc3[nH]2)cc1	-1%	nt	?
COc1ccccc1OCC(=O)N/N=C1\CCCCc2ccccc21	10%	nt	22%
CC(NS(=O)(=O)c1ccc2c(c1)CC(=O)N2C)c1ccccc1 (configuration not stated)	2%	nt	-2%
COC(=O)NNC(=O)c1ccc(Cl)cc1Cl	0%	-6%	-7%
O=C(Cc1ccccc1)Nc1ccc2oc(-c3ccncc3)nc2c1	0%	-3%	0%
COc1ccc(/C=N/n2c(N)nc3ccccc32)cc1OC	?	-8%	13µM*
COCCn1c(=O)[nH]c2cc(C(=O)N3CCN(c4ccc(OC)cc4)CC3)ccc2c1=O	-10%	nt	16%
Cc1ccc(C)c(NC(=O)CCN2CCc3ccccc3C2)c1	1%	1%	?
COc1cc(C(Nc2ccccn2)c2c(NC(=O)c3ccco3)sc(C)c2C)cc(OC)c1OC (configuration not stated)	17%	-2%	?
CC(=O)Nc1ccc(S(=O)(=O)N2CCN(C(C)CCc3ccccc3)CC2)cc1 (configuration not stated)	6%	-1%	7%
C/C(=N\Nc1nc(N)cc(Cl)n1)c1cccc([N+](=O)[O-])c1	3%	-3%	-39%
COc1ccc2nc(Nc3ccccc3OC)sc2c1	?	11µM*	?
COc1cccc(CNc2nc3ccccc3n2CCN2CCCCC2)c1	4%	-2%	-34%[10 µM]
Cc1ccc(C(=O)N/N=C(/CC(=O)c2cccs2)C(F)(F)F)cc1	7.1µM*	5%	11µM*
COc1ccc(OC)c(S(=O)(=O)Nc2ccc3c(c2)n(C)c(=O)n3C)c1	?	nt	-11%
CCCCNC(=S)N1CCN(C(c2ccccc2)c2ccccc2)CC1	?	-1%	3.2µM*
Cn1cccc1/C=N/n1c(-c2ccc(Cl)cc2)n[nH]c1=S	?	7%	2.5µM*
CCOC(=O)c1ccc(N2CN(C3CCCCC3)CNC2=S)cc1	1%	2%	-26%
Cc1cc(Oc2ccccc2)nc(-c2ccccc2O)n1	?	11%	?
Cn1c(=O)n(CCCOc2ccc(Cl)cc2)c2ccccc21	3%[0.365 µM]	3%	2%
O=C(Cn1c(-c2ccccc2)noc1=O)Nc1ccc(N2CCCCCC2)cc1	-1%	-7%	12%
COc1ccc(NC(=S)NCc2cccn2C)cc1	-2%	3%	-27%
SMILES	Gal4-VP16 FLuc	Luc counter	RORgamma inh
COc1cccc(NC(=S)N(CCCN2CCC(C)CC2)Cc2cccs2)c1	18%	1%	-23%
C=CCn1c(/N=C/c2ccc(OC)cc2)nc2ccccc21	5%	nt	-40%
[O-]/C(=C(\C(=S)Nc1cccc2ccccc12)[n+]1cccc(CO)c1)c1ccc(Cl)s1	7%	-4%	-42%
COCCN(C(=S)Nc1c(C)cc(C)cc1C)C(C)c1cccnc1 (configuration not stated)	-5%	-2%	?
Cc1[nH]c2ccccc2c1/C=N/NC(=O)c1cccc([N+](=O)[O-])c1	3%	1%	?
CC(=O)Nc1nnc(-c2c(-c3ccccc3Cl)noc2C)o1	18µM*	nt	5µM*
CC(=N\Nc1ccc(Cl)cc1)/C(=N/O)C(=O)Nc1ccccc1	-5%	2%	?
S=C(Nc1ccccc1)c1ccccn1	2µM*	-10%	0.63µM*
Nc1nc(=S)n(-c2ccccc2)[nH]1	1%	0%	?
S=c1[nH]nc(-c2ccc(Cl)cc2)n1-c1cccnc1	7%	nt	-39%
C=CCn1c(O)c(N=NC(=S)Nc2cccc(C)c2)c2ccccc21	0.45µM*	6%	0.25µM*
Cc1ccc(CNC(=O)CCSCc2ccc(C)cc2)cc1	0%	nt	-25%
Cc1ccc([C@@]2(C)CC/C(=N/N=C3\CC[C@](C)(c4ccc(C)c(C)c4)c4cc(C)c(C)cc43)c3cc(C)c(C)cc32)cc1C	nt	-4%[7.66 µM]	nt
CN(C)CCCN(C(=O)COc1ccccc1)c1nc2cc3c(cc2s1)OCO3	9%	nt	1%
CCOC(=O)Cc1csc(NC(=S)NC(=O)c2ccccc2)n1	-94%	-1%	?
O=C(Nc1ccc(F)cc1)c1cc(-c2ccccn2)nc2c(Cl)cccc12	-24%	nt	13µM*
C=CCC1NS(=O)(=O)OCC1NC(=O)OCC(Cl)(Cl)Cl (configuration not stated)	13%	nt	4%
Cc1nn(Cc2ccccc2Cl)c(C)c1C(=O)N1CCN(c2ccccc2)CC1	5%	-1%	20%
COc1cc(OC)cc(C2=Nn3c(nnc3-c3ccccc3O)SC2)c1	?	nt	-2%
Cn1c(N=NC(=O)c2ccccc2)c(O)c2ccccc21	?	-7%	8.9µM*
S=c1[nH]c(-c2ccccc2)cs1	?	0%	7.1µM*
O=C(O)c1cc([N+](=O)[O-])c(Sc2nc3ccccc3[nH]2)c([N+](=O)[O-])c1	3%	nt	?
COC(=O)c1sccc1NC(=O)c1ccc(Br)s1	-1%	-2%	3%
O=C(Cc1ccccc1)Nn1c(-c2ccccc2)nc2ccccc2c1=O	-9%	-3%	28%
Cc1ccc(N(CC(=O)NCc2ccccc2)C(=O)CCC(=O)Nc2ccccn2)cc1C	0%	nt	31%
SMILES	Gal4-VP16 FLuc	Luc counter	RORgamma inh
Cc1ccc2c(c1)N1C(=O)c3ccccc3C1C1=C(CC(C)(C)CC1=O)N2 (configuration not stated)	3%	2%	-1%
N/C(COc1ccc(F)cc1)=N\NC(=O)c1cccnc1Oc1ccccc1	4.5µM*	-4%	2.5µM*
CCN(CC)S(=O)(=O)c1ccc(Cl)c(C(=O)Nc2ccc(Cl)cc2[N+](=O)[O-])c1	?	-3%	?
Cc1noc(C)c1C(=O)Nc1nc(C23CC4CC(CC(C4)C2)C3)cs1	22µM*	-2%	?
Oc1ccc(Br)cc1-c1nc2cnccn2c1NC1CCCC1	?	4%	22µM*
Cc1ccccc1OCc1nc2ccccc2n1C	?	nt	20µM*
Cc1ccc(CNC(=O)NC2CCCCC2)cc1	5%	0%	30%
CC(=O)Nc1ccn(C2OC(C(COC(C)=O)NC(=O)C3CCCN3C(=O)OC(C)(C)C)C(OC(C)=O)C2OC(C)=O)c(=O)n1 (configuration not stated)	-8%	nt	12%
Cn1c(-c2cccc3ccccc23)n[nH]c1=S	?	-1%	10µM*
O=C1c2ccccc2CN1CCNC(=S)NC1CCCCC1	-25%	nt	18µM*
CCOc1cc(NC(=S)NCCCN2CCOCC2)c(OCC)cc1NC(=O)c1cccc(C)c1	-4%	0%	-16%
CN(C)c1ncc2nc(-c3cc(F)cc(F)c3)c(=O)n(C)c2n1	-1%	nt	-6%
COc1ccc(-c2nc3cnc(N4CCNCC4)nc3n(CCc3ccccc3)c2=O)cc1	-3%	1%	0%
COC(=O)c1ccccc1NC(=O)c1cc(-c2ccc(C)cc2)on1	-3%	-4%	0%
Cc1nn(CCC(=O)NNC(=S)Nc2ccc(F)cc2)c(C)c1Br	?	11%	0.89µM*
CCCN1CN(CCc2ccccc2)CNC1=S	1.8µM*	-2%	1.1µM*
O=c1cc(-c2ccccc2)oc2cc(O[C@@H]3O[C@H](CO)[C@@H](O)[C@H](O)[C@H]3O)c(O)c(O)c12	-6%	1%	-4%
COC(=O)c1n[nH]c2ccccc12	-5%	-2%	-13%
C=CCn1c(-c2cccc([N+](=O)[O-])c2)n[nH]c1=S	8.9µM*	-3%	2.2µM*
